According to PubChem BioAssay AID624126 (The Scripps Research Institute Molecular Screening Center, 2012):
The campaign covered roughly 360,000 compounds. About 1,400 (0.39%) were called active.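 Rule for the calls: active = activation above its plate's cutoff, the mean activation of sample wells plus 3 SD; inactive = the rest.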 For the sample, actives were picked, then their nearest neighbours and some compounds at random.

Biological target: Muscarinic acetylcholine receptor M4 (Homo sapiens) (UniProt P08173)
Experiment: CHRM4 PAMs potentiating acetylcholine calcium signal – CHO-K1 cells, Fluo-8 calcium fluorescence, primary screen (AID 624126)
Settings: CHO-K1 hM4/Gqi5, Fluo-8 calcium fluorescence, ACh EC20; at 3 µM; active compounds read high; 0% = ACh EC20, 100% = maximal ACh

Muscarinic acetylcholine receptor M4 (Homo sapiens), sequence (P08173 whole entry, looked up): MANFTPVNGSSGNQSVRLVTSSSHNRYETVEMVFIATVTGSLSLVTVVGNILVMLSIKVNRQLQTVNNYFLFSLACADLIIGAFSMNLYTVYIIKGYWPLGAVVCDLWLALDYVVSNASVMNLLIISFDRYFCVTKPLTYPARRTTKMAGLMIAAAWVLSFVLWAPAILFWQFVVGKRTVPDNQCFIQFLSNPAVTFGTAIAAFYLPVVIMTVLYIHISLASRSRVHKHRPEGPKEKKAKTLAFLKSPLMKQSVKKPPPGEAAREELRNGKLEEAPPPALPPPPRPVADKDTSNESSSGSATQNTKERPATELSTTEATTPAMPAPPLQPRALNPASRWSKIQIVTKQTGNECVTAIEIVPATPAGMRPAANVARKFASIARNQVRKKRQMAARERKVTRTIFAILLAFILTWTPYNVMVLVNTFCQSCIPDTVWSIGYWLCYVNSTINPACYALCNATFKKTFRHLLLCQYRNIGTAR

activation, active:
O=C(OC12CC3CC(CC(C3)C1)C2)c1ccc(NCc2cc(O)ccc2O)cc1 15.5%, O=C(CN1C(=O)S/C(=C\c2ccccc2F)C1=O)NCCCn1ccnc1 17.2%, Cc1nc(N)sc1-c1ccccc1 16.2%, CCc1ccc(NC(=O)C(C)OC(=O)/C=C/c2cccc([N+](=O)[O-])c2)cc1 (stereo not given) 30.3%, COC(=O)CSc1nnc(NC(=O)CCc2ccccc2)s1 19.8%, CCOC(=O)c1sc(/N=C/Nc2nc(C)c(C(=O)OCC)s2)nc1C 39%, Cn1c(NC(=O)c2ccco2)c(-c2ccccc2Cl)c(=O)c2ccccc21 31%, O=c1c2ccccc2nc2n1C1(CCCCC1)Cc1ccccc1-2 21.2%, Cc1ccc(-n2ncc3c(Nc4cccc(C(=O)O)c4)ncnc32)cc1 29.6%, Cc1nc2sc(C(=O)c3ccccc3)c(N)c2c2c1CCCC2 63%, CC1CCN(C(=O)c2ccc3c(=O)n4c(nc3c2)CCCCC4)CC1 14.7%, O=C(CSc1nnc(-c2c[nH]c3ccccc23)n1-c1ccc(F)cc1)NCc1ccco1 32.8%, Cc1cc2[nH]ncc2cc1NC(=S)NC(=O)c1ccccc1 31.9%, Cc1cc(C)nc(NC(=O)c2cccc([N+](=O)[O-])c2)c1 31.6%, CC(C)NC(=O)C(=O)N/N=C/c1ccco1 23.7%, CCCCNC(=O)c1cn(CC)c2cc(N3CCN(C(=O)c4ccco4)CC3)c(F)cc2c1=O 18%, COCCn1c(SCC(=O)N2CCCCCC2)nc2c(c1=O)SCC2 28%, CNCC(O)CN1CCN(c2ccccc2OC)CC1 (stereo not given) 19.7%

activation, inactive:
Cc1ccc(NC(=O)c2cnc(SCC(=O)NCC3CCCO3)n(C)c2=O)cc1 (stereo not given) 21.4%, COc1ccccc1N1CCN(Cc2ccc(OC)c3ccccc23)CC1 -3.43%, CCN(CC)S(=O)(=O)c1ccc2c3c(cccc13)C(=O)S2 -6.1%, CCOc1ccc(/C=C/C(=O)N(CC)CC(=O)NCc2cccs2)cc1OC -5.1%, Cc1noc(C)c1NC(=O)N(C)C[C@@H]1Oc2cc(Br)ccc2S(=O)(=O)N([C@@H](C)CO)C[C@H]1C 3.07%, O=C(CSc1nnnn1-c1ccccc1)NCc1ccco1 -4.53%, Cc1cccc(-n2c(SCC(N)=O)nc3c(c2=O)C2(CCCCC2)Cc2ccccc2-3)c1 -5.47%, O=C(Nc1ccc(C2CC2(Cl)Cl)cc1)c1cccc([N+](=O)[O-])c1 (stereo not given) -15.5%, COc1cc(CC(=O)N2CCC(n3nccc3NC(=O)C3CC3)CC2)cc(OC)c1OC 0.58%, O=C(NCc1cccnc1)C12CC3CC(CC(C3)C1)C2 -4.11%, Cc1noc(NS(=O)(=O)c2ccc(NC(=O)c3oc4ccc(F)cc4c3C)cc2)c1C -0.81%, CC(=O)Oc1ccc(NC(=O)CCC2CCCCC2)c(C(=O)O)c1 4.74%, Cc1cc(C)c(C)c(S(=O)(=O)N2CCN(C(=O)c3ccc4c(=O)n5c(nc4c3)CCC5)CC2)c1C -1.12%, Cc1ccc(C(=O)CN2C(=O)NC3(CCc4ccccc43)C2=O)c(C)c1 (stereo not given) -0.51%, Cc1c(C(=O)c2cccc([N+](=O)[O-])c2)c2ccccn2c1CCC#N -5.93%, COCCNc1nnc(SCC(=O)NNC(=O)c2ccco2)s1 2.78%, O=C1CN(C(=O)COC(=O)C2CC(=O)N(Cc3ccco3)C2)c2ccccc2N1 (stereo not given) 13.2%, CN1CCN(S(=O)(=O)c2cccc(C(=O)Nc3cccc(S(N)(=O)=O)c3)c2)CC1 -0.95%, CCCCN1C(=O)C(CC(=O)NCc2cccs2)CC(C(=O)N2CCCCCC2)=C1C (stereo not given) 0.62%, Cc1cc(C)cc(N)c1 -1.71%, O=[N+]([O-])c1ccc2[nH]c3c(c2c1)CCCC3O (stereo not given) 6.6%, COc1ccc(OC)c(S(=O)(=O)N2CCCC(C(=O)N3CCC(C(N)=O)CC3)C2)c1 (stereo not given) 6.48%, CCc1ccccc1OCC(=O)Nc1ccc2c(c1)OCCO2 -2.66%, CN(CCc1ccccc1)C(=O)c1cccc(NC(=O)Cc2cccc(NC(=O)C3CCCN(C(=O)C4CCC4)C3)c2)c1 (stereo not given) -5.03%, CN1CCN(C(=O)N2c3ccccc3CCc3ccccc32)CC1 -20.3%, CCCCCN(C(=O)CCC(=O)OCC(=O)NC1CCC(C)CC1)c1c(N)n(CCCC)c(=O)[nH]c1=O (stereo not given) 9.55%, O=C(Nc1ccc(N2C(=O)c3cccc4cccc(c34)C2=O)cc1)c1ccc(N2CCCCC2)c([N+](=O)[O-])c1 4.02%, Cc1nc(N)sc1N=Nc1c(C)n(C)n(-c2ccccc2)c1=O 3.22%, S=C(NCc1ccc(Cl)cc1)NC12CC3CC(CC(C3)C1)C2 -13.6%, CCOc1ccc(S(=O)(=O)Nc2cccc(C(=O)NCC3(N4CCCCC4)CCCCC3)c2)cc1 -3.09%, CN(CC(=O)NCCc1ccc(S(N)(=O)=O)cc1)CC(=O)Nc1ccc(F)c(F)c1F 0.07%, C=CCOc1ccc(/C=N/n2cncn2)cc1OC 8.05%, CC1=C(C(=O)N2CCOCC2)CC(CC(=O)NCc2cccc3ccccc23)C(=O)N1CCC1=CCCCC1 (stereo not given) 0.96%, CCc1cccc(NC(=O)COC(=O)c2cc(=O)c3ccccc3o2)c1 10.9%, COc1ccccc1CN1CCCC(N2CCN(c3ccc(F)cc3)CC2)C1 (stereo not given) -7.29%, Cc1ccc(C(c2sc3nc(C)nn3c2O)N2CCN(c3ccccc3)CC2)cc1 (stereo not given) 4.41%, CC(C)(C)C(=O)CN1C2=NCCN2c2ccccc21 -8.44%, Cc1sc2ncnc(N3CCC(C(=O)NNC(=O)c4ccc(F)cc4)CC3)c2c1C -3.74%, CC(OC(=O)/C=C/c1ccccc1)C(=O)Nc1ccc(C(N)=O)cc1 (stereo not given) 5.82%, COC(=O)c1ccc(COC(=O)c2cnc(Cl)c(Cl)c2)cc1 1.26%, O=C(NCCOc1ccccc1)N1[C@H]2CC[C@@H]1C=C(c1ccc(F)cc1OCc1ccccc1)C2 -2.49%, CCCn1nc(NS(=O)(=O)c2ccccc2)c2cc3cc(C)ccc3nc21 9.07%, Cc1cccc(C)c1-n1nnnc1C1(C)CCC(=O)N1CCOc1ccccc1 (stereo not given) 6%, CCN(C(=O)COC(=O)c1ccc(COc2ccc3c(C)cc(=O)oc3c2)cc1)C1CCS(=O)(=O)C1 (stereo not given) -5.76%, CC1=NN(C(=O)CCCc2ccccc2)C(O)(C(F)(F)F)C1 (stereo not given) 9.78%, CC(C)Oc1ccccc1C(=O)NC(CO)C(=O)O (stereo not given) 7.23%, Cc1sc2ncnc(N3CCC(C(=O)Nc4nc5ccc(Cl)cc5s4)CC3)c2c1C 7.24%, CCOCCCn1c(SCC(=O)Nc2cc(OC)ccc2OC)nc2ccccc2c1=O -0.05%, C=CCC1(CC=C)CCCN1C(=O)CC1C(=O)NCCN1Cc1ccccc1OC (stereo not given) 9.2%, COc1cc(/C=C/C(=O)N2CCc3ccccc3C2)cc(OC)c1OC -4.53%, O=C(CNC(=O)C12CC3CC(CC(C3)C1)C2)OCC(=O)N1CCCCC1 -2.08%, O=C(OCC(=O)N(CCc1ccccc1)Cc1ccccc1)c1ccccc1[N+](=O)[O-] -11%, O=C(Nc1cc(F)ccc1F)c1ccc2c(=O)n3c(nc2c1)CCC3 3.59%, COCCCNC(=O)Cn1cc(/C=C(\C#N)C(=O)N2CCN(c3ccccc3)CC2)c2ccccc21 6.26%, COC(=O)c1cc(C(=O)OCC(=O)Nc2cc(C)on2)cc([N+](=O)[O-])c1 19.2%, Cc1cccc2cc3c(N)c(C(=O)N4CCCc5ccccc54)sc3nc12 -7.18%, O=C(CCS(=O)(=O)c1ccccc1)NC1CCCC1 2.49%, CCN1CCC2(CCN(Cc3cn[nH]c3-c3ccc(OC)c(F)c3)C2)C1 (stereo not given) 16.5%, CC(NC(=O)COc1ccccc1)C(=O)NC1=NCCS1 (stereo not given) 8.32%, COc1ccc(/C(N)=N/OC(=O)CCCc2ccccc2)cc1 1.71%, CC(=O)n1cc([C@@H]2C=C(C(=O)N3CCN(Cc4ccc5c(c4)OCO5)CC3)O[C@H](OCc3ccc(CO)cc3)C2)c2ccccc21 -4.81%, CCN(CC(=O)NCc1cccs1)C(=O)c1ccccc1F 0.45%, CC(C)NC(=O)N1Cc2cc(C(=O)NCC(F)(F)F)nc(-c3cccc(-c4cc5ccccc5o4)c3)c2[C@@H]1CCO 1.14%, COc1ccc(CCNC(=O)CN2C(=O)CCSc3ccccc32)c(OC)c1 0.14%, O=C(O)CCn1cc(/C=C/C(=O)c2ccc(Cl)cc2)c(-c2cccc(Br)c2)n1 -5.08%, O=C1OCC2=C1C(c1ccccc1)CC(=O)N2c1cccc(F)c1 (stereo not given) 11.7%, CN(C)C(=O)N1CCNCC1 4.12%, Cc1ccc(S(=O)(=O)CCC(=O)OCc2ccccc2)cc1 1.2%, CCOC(=O)c1cc(C(C)C)sc1NC(=O)COC(=O)c1nccnc1N 17%, Cc1ccccc1C(=O)NNC(=O)CN1C(=O)c2ccccc2C1=O 9.49%, Cc1ccc(S(=O)(=O)N(C)C)cc1NC(=O)C(C)OC(=O)c1ccc2ccccc2n1 (stereo not given) 21.1%, Cn1nnc(NC(=S)NC(=O)c2ccccc2)n1 22.4%
